Consider 38 compounds from PubChem BioAssay (NCI).

The panel holds about 83,000 compounds, 20% with a hit somewhere; the sample as a whole holds those more often.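 Compound tested at a single concentration for 48 hours in 96-well plates; a percent growth value below 10 was scored as active.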 A number with no mark means an inactive call. The source made the active and inactive calls.

For the first assay, the system named is SN12C renal. Nature of the assay: NCI-60 one-dose screen, 48 h (100 = growth as untreated, 0 = no growth, -100 = all killed). The note with it: 10 µM unless noted.
As for `CCN(CC)CCCCCCNc1cc(OC)cc2cccnc12`, the growth was 89.4%.

With `COc1ccccc1Nc1cc(O)c2c(=O)cc(-c3ccccc3)oc2c1`, the growth was 36.6%.

As for `COc1ccc(C(O)c2cc3c(N)c(C(=O)Nc4ccc(Cl)cc4)sc3nc2C)cc1` (stereo unspecified), the growth was 34.6%.

As for `COc1cc(NCC(O)CN(CC(C)C)CC(C)C)c2nc(C)ccc2c1` (stereo unspecified), the growth is 92.3%.

Turning to `CCCCCCCCCCN=C(N)N=C(N)N`, the growth is 9.21% (active).

`COc1ccc(C(O)c2cc3c(N)c(C(=O)Nc4cccc(Br)c4C)sc3nc2C)cc1` (stereo unspecified): the growth was 17.9%.

Take `CCCCCCCCCCCCCCCCCCOc1ccccc1N`: the growth was 27.8%.

Regarding `CC(=O)O[C@H]1CC[C@@]2(C)[C@@H](CC[C@@H]3[C@@H]2CC[C@@]2(C)[C@H]3CC[C@]2(O)C(C)=O)C1`, the growth was 96.4%.

Take `CCC1(CC)NC(=O)c2c(c3ccc(Cl)c(Cl)c3n2C)C1C#N` (stereo unspecified): the growth is 84%.

Turning to `COc1ccc(C2CC(c3cccc(Nc4ccncc4)c3)=NN2c2cc(Cl)cc(Cl)c2)cc1` (stereo unspecified), the growth is 70.8%.

`CC(=O)Nc1ccc(S(=O)(=O)NC2CCCCC2)cc1`: the growth was 91%.

As to `Clc1ccc(N2N=C(c3cccc(Nc4ccncc4)c3)CC2c2ccccc2)cc1` (stereo unspecified), the growth was 86.1%.

For the compound `CN1C2CCC1CN(c1cnc(C(=O)Nc3cc(F)cc4cccnc34)cn1)C2`, the growth was 51.4%.

Regarding `C=Cc1cc[n+](CCCCCCCCCCCC)cc1`, the growth was 101%.

With `CCCCCCCCCCCCCCCC(=O)OC[C@@]1(O)C[C@@]23CC[C@@H]4C(C)(C)[C@H](O)CC[C@@]4(C)[C@@H]2CC[C@H]1C3`, the growth was 96%.

Consider `O=C(CN1CCOCC1)Nc1ccc2ncnc(Nc3ccc(OCc4cccc(F)c4)c(Cl)c3)c2c1`, for which the growth was 48.1%.

On to `Clc1cc(Cl)cc(N2N=C(c3cccc(Nc4ccncc4)c3)CC2c2ccccc2)c1` (stereo unspecified), for which the growth was 71.4%.

Take `C[C@]12CCc3nc(Nc4cccc(O)c4)sc3C1=CC[C@@H]1[C@@H]2CC[C@]2(C)/C(=N\NC(N)=S)CC[C@@H]12`: the growth was 30.7%.

For the compound `Cc1c2c(cc[n+]1Cc1ccccc1)c1ccc(OCc3ccccc3)cc1n2Cc1ccccc1`, the growth was -86.6% (active).

For `O=C(O)CNC(=O)CN1C(=O)c2ccccc2C1=O`, the growth was 99.1%.

Take `O=C(Nc1nc2ccc(C(=O)N3CCN(c4ccc(Cl)c(Cl)c4)CC3)cc2s1)c1ccc(NCCc2ccccc2)c([N+](=O)[O-])c1`: the growth was 93.3%.

In the case of `COc1ccccc1-c1c(-c2ccc(Cl)cc2)c2cc3c(cc2[nH]c1=O)OCCO3`, the growth was 85.4%.

For `O=S(=O)(NCCNc1nccc(-c2c(-c3ccc(F)c(O)c3)nc3occn23)n1)c1ccccc1`, the growth was 48.8%.

As to `Clc1cc(Cl)cc(N2N=C(c3cccc(Nc4ccncc4)c3)CC2c2ccc(Br)cc2)c1` (stereo unspecified), the growth was 58.3%.

Take `Cn1c(COC(=O)NCCn2ccnc2)nc2c(N3CCOCC3)nc(-c3ccccc3)nc21`: the growth is -90.3% (active).

Consider `Cc1c2c(cc[n+]1Cc1ccc(F)cc1)c1ccc(OCc3cccc(F)c3)cc1n2Cc1cccc(F)c1`, for which the growth is -90.5% (active).

For `CCCOc1nc(SCCC)nc2c1cnn2-c1ccccc1`, the growth is 98.7%.

As to `Cc1ccc(/C=C/C(=O)c2ccc(N)cc2)c(C)c1`, the growth is 4.51% (active).

In the case of `Cc1cc(C)c(C=O)c(C)c1`, the growth is 103%.

For `COc1ccc(-c2c(-c3ccccc3)noc2N)cc1OC`, the growth is 105%.

In the case of `O=C1c2cccnc2C(=O)c2nc3cc(N4CCN(C5CC5)CC4)ccc3nc21`, the growth is -94.7% (active).

For `c1ccc(N2N=C(c3cccc(Nc4ccncc4)c3)CC2c2ccc3c(c2)OCO3)cc1` (stereo unspecified), the growth is 40.8%.

On to `COc1cc(NCC(C)(O)CN(CC(C)C)CC(C)C)c2nc(C)ccc2c1` (stereo unspecified), for which the growth was 81%.

For the compound `C[C@@H]1CN(Cc2ccc(/C=C/c3n[nH]c4ccc5nc(-c6cn[nH]c6C(F)(F)F)c6c(c5c34)CCCC6)cc2)C[C@H](C)O1`, the growth is 12.6%.

Turning to `CC1(C)CCCN1CCCN1c2ccccc2Sc2ccc(Cl)cc21`, the growth is 68.1%.

Consider `CC1CCN(C(=O)OCc2nc3nc(Cl)nc(N4CCOCC4)c3[nH]2)CC1`, for which the growth was -61.4% (active).

Regarding `CC1(C)CN(c2cnc(C(=O)Nc3cc(F)cc4cccnc34)cn2)CCN1`, the growth is 72.1%.

Take `Cn1c(COC(=O)NCCN2CCOCC2)nc2c(N3CCOCC3)nc(-c3ccccc3)nc21`: the growth was -81.2% (active).

A further assay has as its system UO-31 renal. The assay is described as above. The note with it: 10 µM unless noted.
Consider `CCN(CC)CCCCCCNc1cc(OC)cc2cccnc12`, for which the growth was 62.6%.

For the compound `COc1ccccc1Nc1cc(O)c2c(=O)cc(-c3ccccc3)oc2c1`, the growth was 46.6%.

For `COc1ccc(C(O)c2cc3c(N)c(C(=O)Nc4ccc(Cl)cc4)sc3nc2C)cc1` (stereo unspecified), the growth is 37%.

`COc1cc(NCC(O)CN(CC(C)C)CC(C)C)c2nc(C)ccc2c1` (stereo unspecified): the growth was 66.9%.

Consider `CCCCCCCCCCN=C(N)N=C(N)N`, for which the growth is 43.1%.

For the compound `COc1ccc(C(O)c2cc3c(N)c(C(=O)Nc4cccc(Br)c4C)sc3nc2C)cc1` (stereo unspecified), the growth is 33.5%.

As to `CCCCCCCCCCCCCCCCCCOc1ccccc1N`, the growth is -37% (active).

Consider `CC(=O)O[C@H]1CC[C@@]2(C)[C@@H](CC[C@@H]3[C@@H]2CC[C@@]2(C)[C@H]3CC[C@]2(O)C(C)=O)C1`, for which the growth was 92.7%.

For `CCC1(CC)NC(=O)c2c(c3ccc(Cl)c(Cl)c3n2C)C1C#N` (stereo unspecified), the growth was 70.5%.

Regarding `COc1ccc(C2CC(c3cccc(Nc4ccncc4)c3)=NN2c2cc(Cl)cc(Cl)c2)cc1` (stereo unspecified), the growth is 53.7%.

`CC(=O)Nc1ccc(S(=O)(=O)NC2CCCCC2)cc1`: the growth is 85.2%.

For `Clc1ccc(N2N=C(c3cccc(Nc4ccncc4)c3)CC2c2ccccc2)cc1` (stereo unspecified), the growth is 83.1%.

As for `CN1C2CCC1CN(c1cnc(C(=O)Nc3cc(F)cc4cccnc34)cn1)C2`, the growth was 28.3%.

Take `C=Cc1cc[n+](CCCCCCCCCCCC)cc1`: the growth was 94%.

For the compound `CCCCCCCCCCCCCCCC(=O)OC[C@@]1(O)C[C@@]23CC[C@@H]4C(C)(C)[C@H](O)CC[C@@]4(C)[C@@H]2CC[C@H]1C3`, the growth was 92.4%.

In the case of `O=C(CN1CCOCC1)Nc1ccc2ncnc(Nc3ccc(OCc4cccc(F)c4)c(Cl)c3)c2c1`, the growth was 30.7%.

In the case of `Clc1cc(Cl)cc(N2N=C(c3cccc(Nc4ccncc4)c3)CC2c2ccccc2)c1` (stereo unspecified), the growth is 62%.

Take `C[C@]12CCc3nc(Nc4cccc(O)c4)sc3C1=CC[C@@H]1[C@@H]2CC[C@]2(C)/C(=N\NC(N)=S)CC[C@@H]12`: the growth is -37.1% (active).

For `Cc1c2c(cc[n+]1Cc1ccccc1)c1ccc(OCc3ccccc3)cc1n2Cc1ccccc1`, the growth is -18.2% (active).

On to `O=C(O)CNC(=O)CN1C(=O)c2ccccc2C1=O`, for which the growth was 86.3%.

For `O=C(Nc1nc2ccc(C(=O)N3CCN(c4ccc(Cl)c(Cl)c4)CC3)cc2s1)c1ccc(NCCc2ccccc2)c([N+](=O)[O-])c1`, the growth was 60.7%.

For the compound `COc1ccccc1-c1c(-c2ccc(Cl)cc2)c2cc3c(cc2[nH]c1=O)OCCO3`, the growth was 61.9%.

Turning to `O=S(=O)(NCCNc1nccc(-c2c(-c3ccc(F)c(O)c3)nc3occn23)n1)c1ccccc1`, the growth is 35.2%.

With `Clc1cc(Cl)cc(N2N=C(c3cccc(Nc4ccncc4)c3)CC2c2ccc(Br)cc2)c1` (stereo unspecified), the growth is 52.1%.

In the case of `Cn1c(COC(=O)NCCn2ccnc2)nc2c(N3CCOCC3)nc(-c3ccccc3)nc21`, the growth is -100% (active).

For `Cc1c2c(cc[n+]1Cc1ccc(F)cc1)c1ccc(OCc3cccc(F)c3)cc1n2Cc1cccc(F)c1`, the growth was 53.9%.

`CCCOc1nc(SCCC)nc2c1cnn2-c1ccccc1`: the growth was 91.9%.

With `Cc1ccc(/C=C/C(=O)c2ccc(N)cc2)c(C)c1`, the growth is 11.7%.

For `Cc1cc(C)c(C=O)c(C)c1`, the growth was 86.3%.

Take `COc1ccc(-c2c(-c3ccccc3)noc2N)cc1OC`: the growth was 91.5%.

Take `O=C1c2cccnc2C(=O)c2nc3cc(N4CCN(C5CC5)CC4)ccc3nc21`: the growth is -100% (active).

On to `c1ccc(N2N=C(c3cccc(Nc4ccncc4)c3)CC2c2ccc3c(c2)OCO3)cc1` (stereo unspecified), for which the growth is 30.6%.

With `COc1cc(NCC(C)(O)CN(CC(C)C)CC(C)C)c2nc(C)ccc2c1` (stereo unspecified), the growth was 54.5%.

For `C[C@@H]1CN(Cc2ccc(/C=C/c3n[nH]c4ccc5nc(-c6cn[nH]c6C(F)(F)F)c6c(c5c34)CCCC6)cc2)C[C@H](C)O1`, the growth was 4.93% (active).

In the case of `CC1(C)CCCN1CCCN1c2ccccc2Sc2ccc(Cl)cc21`, the growth is 42.3%.

For the compound `CC1CCN(C(=O)OCc2nc3nc(Cl)nc(N4CCOCC4)c3[nH]2)CC1`, the growth was -100% (active).

For the compound `CC1(C)CN(c2cnc(C(=O)Nc3cc(F)cc4cccnc34)cn2)CCN1`, the growth was 40.9%.

For `Cn1c(COC(=O)NCCN2CCOCC2)nc2c(N3CCOCC3)nc(-c3ccccc3)nc21`, the growth is -100% (active).
